Source: PubChem BioAssay AID602342 (Broad Institute, 2012)
Screen size: about 340,000 compounds; about 1,000 (0.29%) were called active. Many of the other results were omitted from the sample, so actives are more common in it than they were. A number with no mark means an inactive call.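 The calls were made as follows: active = mean replicate activation score at least 90 and every replicate individually at or above 90; inconclusive = only one of the two criteria met; inactive = neither criterion met.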

Assay: compounds raising miR-122 luciferase sensor output – cell-based, single point, plate reader, miR-122 inhibitor project, primary screen (AID 602342);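 also: higher luciferase means less miR-122 activity so hits act as miR-122 inhibitors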
Details: Huh7 miR-122 Renilla luciferase sensor, 48 h, hits give high values, neutral wells = 0, positive control = 100

Compound: COc1ccc(C(=O)N2C[C@@H]3[C@H](c4ccccc42)[C@H](CO)N3Cc2ccc3c(c2)OCO3)cc1
- activation (reporter increase) (at 16.7 µM unless noted): 247% (active)

Compound: COc1cccc(CN2[C@H](CO)[C@@H]3c4ccccc4N(C(=O)c4ccncc4)C[C@@H]32)c1
- activation (reporter increase) (at 16.7 µM unless noted): 46.9%

Compound: COc1ccccc1NC(=O)N1C[C@H]2[C@@H](c3ccccc31)[C@H](CO)N2Cc1ccc2c(c1)OCO2
- activation (reporter increase) (at 16.7 µM unless noted): 28.6%

Compound: O=C(c1ccncc1)N1C[C@H]2[C@@H](c3ccccc31)[C@H](CO)N2C(=O)c1ccccn1
- activation (reporter increase) (at 16.7 µM unless noted): -28.6%

Compound: C/C=C/c1ccc([C@H]2[C@@H](CO)N(S(C)(=O)=O)[C@@H]2CN(C)C(=O)CC)cc1
- activation (reporter increase) (at 16.7 µM unless noted): 6.25%

Compound: CN1C(=O)c2cc(NS(=O)(=O)c3ccc(Cl)cc3)ccc2OC[C@@H]2O[C@H](CC(=O)O)CC[C@@H]21
- activation (reporter increase) (at 16.7 µM unless noted): 5.56%

Compound: O=C(Nc1ccc2c(c1)[C@H]1C[C@@H](CC(=O)N3CCc4ccccc4C3)O[C@H](CO)[C@H]1O2)Nc1ccccc1F
- activation (reporter increase) (at 16.7 µM unless noted): -7.95%

Compound: CO[C@@H]1CN(C)C(=O)c2ccc(NS(=O)(=O)c3ccc(Cl)cc3)cc2OC[C@@H](C)N(C)C[C@H]1C
- activation (reporter increase) (at 16.7 µM unless noted): -8.17%

Compound: COC(=O)c1ccc(C(=O)Nc2cc(Cl)ccc2Cl)cc1NC(=O)c1ccccc1C
- activation (reporter increase) (at 16.7 µM unless noted): -1.04% [at 12.5 µM]

Compound: C=CCNC(=O)c1ccccc1NC(=O)c1ccc(Cl)c(S(=O)(=O)Nc2cccc(C)c2C)c1
- activation (reporter increase) (at 16.7 µM unless noted): 155% [at 12.5 µM] (active)

Compound: Cc1ccc(C(=O)Nc2ccccc2C(=O)NC2CCCCC2)cc1S(=O)(=O)N1CCOCC1
- activation (reporter increase) (at 16.7 µM unless noted): -2.85% [at 12.5 µM]

Compound: CCC(=O)N(C)C[C@@H]1Oc2ncc(C#C[C@H](C)O)cc2C(=O)N([C@@H](C)CO)C[C@@H]1C
- activation (reporter increase) (at 16.7 µM unless noted): 1.39%

Compound: Cc1ccccc1S(=O)(=O)N1C[C@H](O)COC[C@H]2O[C@H](CC(=O)N3CCCCC3)CC[C@@H]21
- activation (reporter increase) (at 16.7 µM unless noted): 8.99%

Compound: Cc1cccc(NS(=O)(=O)c2ccc(-c3cnc(C4CC4)o3)cc2)c1
- activation (reporter increase) (at 16.7 µM unless noted): 186% [at 12.5 µM] (active)

Compound: COc1ccc(CNS(=O)(=O)c2ccc(-c3cnc(C4CC4)o3)cc2)cc1
- activation (reporter increase) (at 16.7 µM unless noted): -3.38% [at 12.5 µM]

Compound: Cc1cccc(CNS(=O)(=O)c2ccc(-c3cnc(C4CC4)o3)cc2)c1
- activation (reporter increase) (at 16.7 µM unless noted): 3.02% [at 12.5 µM]

Compound: C[C@@H]1CN([C@H](C)CO)C(=O)c2cccc(NS(=O)(=O)c3ccc(F)cc3)c2O[C@H]1CN(C)Cc1ccc(Oc2ccccc2)cc1
- activation (reporter increase) (at 16.7 µM unless noted): 3.49%

Compound: O=C(NC1CCCC1)[C@H]1[C@H](CO)[C@H]2Cn3c(ccc(-c4ccccc4)c3=O)[C@H]2N1CCc1ccccc1
- activation (reporter increase) (at 16.7 µM unless noted): -0.306%

Compound: C[C@H](CO)N1C[C@H](C)[C@H](CN(C)C(=O)Nc2ccccc2C(F)(F)F)OCc2cn(nn2)CCCC1=O
- activation (reporter increase) (at 16.7 µM unless noted): -4.03%

Compound: Cn1c(=N)n(CC(O)c2cccs2)c2ccccc21 (configuration not stated)
- activation (reporter increase) (at 16.7 µM unless noted): -2.61% [at 12.5 µM]

Compound: N=c1n(Cc2ccc(Cl)cc2)c2ccccc2n1CC(O)c1ccco1 (configuration not stated)
- activation (reporter increase) (at 16.7 µM unless noted): 262% [at 12.5 µM] (active)

Compound: C[C@H](CO)N1C[C@H](C)[C@@H](CN(C)C(=O)Nc2ccc3c(c2)OCO3)OCCCC[C@H](C)Oc2ccc(NC(=O)Nc3ccc(F)cc3)cc2C1=O
- activation (reporter increase) (at 16.7 µM unless noted): -4.3%

Compound: Cc1noc(C)c1S(=O)(=O)N(C)C[C@@H]1OCCCC[C@H](C)Oc2ccc(NC(=O)Nc3ccc4c(c3)OCO4)cc2C(=O)N([C@H](C)CO)C[C@H]1C
- activation (reporter increase) (at 16.7 µM unless noted): -8.18%

Compound: O=C(Nc1ccccc1)[C@@H]1[C@@H](CO)[C@@H]2Cn3c(cccc3=O)[C@@H]2N1C(=O)C1CC1
- activation (reporter increase) (at 16.7 µM unless noted): -0.104%

Compound: C[C@@H]1CN([C@H](C)CO)C(=O)c2cc(NC(=O)c3ccccc3)ccc2O[C@@H](C)CCCCO[C@H]1CN(C)C(=O)c1ccncc1
- activation (reporter increase) (at 16.7 µM unless noted): -8.54%

Compound: COc1ccc(S(=O)(=O)N(C)C[C@@H]2Oc3ccc(NC(=O)CCC(F)(F)F)cc3C(=O)N([C@@H](C)CO)C[C@H]2C)cc1
- activation (reporter increase) (at 16.7 µM unless noted): -0.455%

Compound: Cc1ccc(S(=O)(=O)Nc2ccc3c(c2)CC(=O)N([C@@H](C)CO)C[C@H](C)[C@H](CN(C)Cc2ccc(C(=O)Nc4ccccc4N)cc2)O3)cc1
- activation (reporter increase) (at 16.7 µM unless noted): 252% (active)

Compound: C[C@H]1CN([C@@H](C)CO)C(=O)Cc2cc(NS(=O)(=O)c3ccccc3)ccc2O[C@H]1CN(C)Cc1ccc(C(=O)Nc2ccccc2N)cc1
- activation (reporter increase) (at 16.7 µM unless noted): 71.5%

Compound: C[C@H]1CN([C@@H](C)CO)C(=O)Cc2cc(NS(=O)(=O)c3ccccc3)ccc2O[C@@H]1CN(C)Cc1ccc(C(=O)Nc2ccccc2N)cc1
- activation (reporter increase) (at 16.7 µM unless noted): -6.43%

Compound: C[C@H](CO)N1C[C@H](C)[C@@H](CN(C)S(=O)(=O)c2ccc(F)cc2)Oc2ccc(NC(=O)CCC(F)(F)F)cc2C1=O
- activation (reporter increase) (at 12.5 µM): 1.48%
- activation (reporter increase) (at 16.7 µM): -2.79%

Compound: Cc1ccc(S(=O)(=O)N(C)C[C@H]2Oc3ccc(NC(=O)CCC(F)(F)F)cc3C(=O)N([C@@H](C)CO)C[C@H]2C)cc1
- activation (reporter increase) (at 16.7 µM unless noted): 99.9% (active)

Compound: COCC(=O)Nc1ccc2c(c1)C(=O)N(C)[C@H]1CC[C@H](CC(=O)Nc3ccccc3)O[C@H]1CO2
- activation (reporter increase) (at 16.7 µM unless noted): 1.21%

Compound: NCC[C@@H]1CC[C@@H](NC(=O)C2CCCC2)[C@H](CO)O1
- activation (reporter increase) (at 16.7 µM unless noted): -3.47%

Compound: CC(C)C#Cc1ccc([C@@H]2[C@@H](CO)N3CCCCN(C(=O)c4ccc5c(c4)OCO5)C[C@H]23)cc1
- activation (reporter increase) (at 16.7 µM unless noted): -24%

Compound: Cc1c(-c2ccccc2)cn2c1-c1ccc(C)n1CC2
- activation (reporter increase) (at 16.7 µM unless noted): 248% [at 12.5 µM] (active)

Compound: C[C@H]1CCCCO[C@H](CN(C)S(=O)(=O)c2cn(C)cn2)[C@@H](C)CN([C@@H](C)CO)C(=O)c2cc(NC(=O)C3CCCCC3)ccc2O1
- activation (reporter increase) (at 16.7 µM unless noted): 1.57%

Compound: CCCNC(=O)N(C)C[C@@H]1Oc2ncc(C#CC(C)C)cc2C(=O)N([C@H](C)CO)C[C@H]1C
- activation (reporter increase) (at 16.7 µM unless noted): -5.52%

Compound: CN1c2ccc(-c3ccccc3)cc2[C@H]2[C@H](CCN2C(=O)c2ccc3c(c2)OCO3)[C@H]1CO
- activation (reporter increase) (at 16.7 µM unless noted): 72.9%

Compound: CC(C)CNS(=O)(=O)c1ccc(C(=O)Nc2ccc3c(c2)OCO3)cc1
- activation (reporter increase) (at 16.7 µM unless noted): 39.9% [at 12.5 µM]

Compound: O=C(COc1ccc(Cl)cc1)Nc1ccc2c(c1)OCO2
- activation (reporter increase) (at 16.7 µM unless noted): -4.55% [at 12.5 µM]

Compound: CC(C)CNS(=O)(=O)c1ccc(OCC(=O)Nc2ccc3c(c2)OCO3)c(Cl)c1
- activation (reporter increase) (at 16.7 µM unless noted): 303% [at 12.5 µM] (active)
